# Screens: PubChem, National Center for Advancing Translational Sciences (NCATS)
# An excerpt weighted towards active compounds, which were near 19% of everything screened.
# DT40 TDP1 no CPT: qHTS for Inhibitors of human tyrosyl-DNA phosphodiesterase 1 (TDP1): qHTS in cells in absence of CPT | DT40 Tdp1-/- hTDP1 cells, no CPT, ATP luminescence, 48 h | Potency, µM (titrated, usually from 46.2 µM), hits mostly inhibitors | 15% of 420,000 active; note: nearly all actives have a fitted effect of over 55% in size
#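 A cellular qHTS used chicken DT40 cells lacking endogenous Tdp1 but carrying stably transfected human TDP1. Compounds were applied without camptothecin, and cell growth kinetics were judged by ATP-dependent luminescence after ≥48 hr.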
# DT40 TDP1 CPT: DT40-hTDP1 cell growth loss with CPT; chicken DT40 Tdp1-/-;hTDP1 cells + 20 nM CPT, ATP luminescence, 48 h; Potency, µM (highest dose often 46.2 µM), most hits filed as inhibitors; AID 686979; 12% of 420,000 active; note: nearly all actives have a fitted effect of over 55% in size
#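 Chicken DT40 Tdp1-/- cells stably complemented with human TDP1 were seeded at 400 cells/well in medium containing 20 nM camptothecin, exposed to pin-transferred compounds, and grown at 37 °C for at least 48 hr. Viability was read as ATP luminescence.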
# HT1080NT lethal: kills 2HG-producing HT-1080-NT fibrosarcoma cells | HT-1080-NT fibrosarcoma viability, CellTiter-Glo ATP luminescence, 48 h | Potency, µM (series often up to 46.1 µM), actives largely listed as cytotoxic | 1.6% of 360,000 active | AID 686970;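 note: NT is the 2HG producing partner of a matched IDH1 knockdown line; nearly all actives have a fitted effect of over 55% in size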
#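 A 48-hour cytotoxicity screen used HT-1080-NT cells plated 2 hours before compound delivery. ATP-based CellTiter-Glo luminescence measured viability, normalized to DMSO and no-cell controls.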
# IL1B secr inh: inhibitors of inflammasome signaling (IL-1 beta secretion) | THP-1 LPS/ATP IL-1B secretion, AlphaLISA, 16 h; stronger effect = lower value | activity change, % at 57.5 µM | 4.7% of 360,000 active | AID 743279; in the data active = activity change below about -50%; inconclusive = mostly about -30% to -49%
#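 Secreted IL-1B measured by AlphaLISA bead assay after 16 h compound exposure of THP-1 cells; compounds (final up to 57.5 uM) added 1 h before LPS (250 ng/mL) and ATP (1.25 mM) stimulation; lower signal means less secretion.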
# HT1080 IDH1KD tx: kills HT-1080 cells with IDH1 knockdown | HT-1080 IDH1 knockdown viability, ATP luminescence, 48 h | Potency, µM (titrated, usually from 46.1 µM), actives largely listed as cytotoxic | 2% of 360,000 active
#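 IDH1KD HT-1080 cells, 750/well, RPMI + 5% FBS; compound pinned after 2 h settling; 48 h, 37 °C; CellTiter-Glo luminescence; % activity normalised to DMSO and no-cell wells; curves fitted, classed by r2 and efficacy.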
# A number is an active result; n = inactive; u = inconclusive; x = no result shown; [ ] = dose if it differs, or a comment. Unless noted, calls come from the whole dose curve; as a rule, active = well fitted curve in the direction sought with a large enough effect; inconclusive = small, poorly fitted or top-dose-only effect, or another doubt; inactive = no such curve, though single readings can be large; an effect the other way counts as inactive or inconclusive.
SMILES,DT40 TDP1 no CPT,DT40 TDP1 CPT,HT1080NT lethal,IL1B secr inh,HT1080 IDH1KD tx
Cc1cccc(NC(=S)N/N=C/C(C)c2ccccc2)c1C (centres undefined),u,n,n,-103,n
O=S(=O)(c1ccc(N2CCN(Cc3ccccc3)CC2)nc1)N1CCCC1,u,16.4µM,n,n,n
O=C(CCl)N1N=C(c2cccs2)CC1c1ccco1 (centres undefined),2.9µM,2.9µM,5.2µM,-100,4.1µM
CC(C)(O)C#Cc1ccc(C(=O)Nc2ccc3c(c2)OCO3)s1,n,u,u,-52.5,7.31µM
CC(=O)OCCN1c2ccccc2Sc2cnccc21,15µM,u,n,u,n
COc1ccc(CCNc2nc(-c3ccncc3)cs2)cc1OC,u,20.6µM,n,n,n
O=C(Nc1ccccc1)Nc1cccc2cccnc12,n,n,n,n,n
COc1ccc(Nc2nnc(-c3cc4cc(Cl)ccc4oc3=O)s2)cc1,n,n,x,x,x
CCn1c(CCNC(=O)c2ccc(C)cc2)nnc1SCc1ccc(Cl)c(Cl)c1,23µM,21µM,n,u,n
CN1OC[C@@H]2CN(Cc3ccccc3)[C@H](c3cccc(N4CCOCC4)c3)C[C@@H]21,n,n,n,n,n
CC(C)OCCCNC(=O)C1CCN(S(=O)(=O)c2ccc3nc4c(c(C(=O)O)c3c2)CCCCC4)CC1,n,n,n,n,n
O=[N+]([O-])c1cncc([N+](=O)[O-])c1Nc1cccc(O)c1,4.1µM,5.2µM,n,n,n
O=C(CN1C(=O)CCSc2ccc(S(=O)(=O)N3CCCC3)cc21)Nc1cccc(F)c1,u,13µM,x,x,x
CCOc1ccc(C(=O)NC(=S)Nc2ccccn2)cc1[N+](=O)[O-],u,u,n,n,n
Cc1cc(/C=C/c2nc3ccccc3s2)ccc1N(C)C,1µM,1.41µM,x,x,x
COc1ccc(N2C(=O)c3ccccc3NC2c2ccc(NC(C)=O)cc2)c(OC)c1 (centres undefined),n,n,n,n,n
COCc1c(C(=O)N2CCN(C3CCCC3)CC2)cnn1-c1nccc(-c2cc(C)sc2C)n1,n,n[9.04 µM],x,x,x
Cc1sc2nc3ccc(NCc4ccco4)nn3c(=O)c2c1C,21µM,u,n,n,n
O=S(=O)(c1ccccc1)N1N=C(c2cccs2)CC1c1cccc(O)c1 (centres undefined),16µM,u,n,u,n
C=C(C)Cn1c(=O)c2c(nc3n2CCCN3CCc2ccccc2)n(C)c1=O,13µM,u,n,n,n
CC(C)(C)C(=O)NCCc1nc(-c2ccccc2)no1,n,n,n,n,n
CCn1c(Sc2ccc([N+](=O)[O-])cn2)nnc1-c1ccco1,2.1µM,1.6µM,12µM,-82,18µM
O=C(CCC(=O)c1ccc(F)cc1)Nc1cccc(Br)c1,n,n,n,n,n
CC(c1ccccc1)c1nnc(NC(=O)c2ccc3c(c2)OCO3)s1 (centres undefined),18.4µM,u,n,n,u
Cc1cccc(Cn2cnc3c(nnn3Cc3ccccc3F)c2=O)c1,28µM,u,n,n,n
SMILES,DT40 TDP1 no CPT,DT40 TDP1 CPT,HT1080NT lethal,IL1B secr inh,HT1080 IDH1KD tx
COc1ccc(-c2cc3onc(-c4c(Cl)cccc4Cl)c3c(=O)n2C)cc1,u,u,n,n,n
O=C(CN1C(=O)/C(=C\c2cccc(Br)c2)Oc2ccccc21)NCCCN1CCOCC1,18.4µM,u,n,-51.8,n
CCCCCCCCCCCCCC(=O)O[C@H](CC(=O)O)C[N+](C)(C)C,n,u,x,x,x
C=CCC[C@@H](CCCCC)OC(=O)/C=C/[C@@H](O)[C@H](O)C[C@@H](O)CC=C,u,u,n,u,n
CN(C)c1nc(C#N)nc(N2CCOCC2)n1,u,u,n,n,n
O=C(Nc1cccc(Cl)c1Cl)c1ccc2c(c1)N(Cc1cccc(Cl)c1)C(=O)c1ccccc1S2=O (centres undefined),n,n,x,x,x
Cc1cc(C)cc(NS(=O)(=O)c2c(C)[nH]c(=O)[nH]c2=O)c1,n,n,n,n,n
COc1ccc(Cl)c2c1[nH]c1nc(SCc3ccccn3)nnc12,25.9µM,u,n,-81.9,n
C=CCOCCN(CC)CC,n,n,n,n,n
CCC1(CC)NC(=O)N(CC(=O)Nc2sc3c(c2C(N)=O)CCC3)C1=O,n,n,n,n,n
CCCCC(=O)NC(Nc1ccc(C)cn1)(C(=O)OCC)C(F)(F)F (centres undefined),u,n,n,n,n
Cc1nc(Br)c(Br)n1Cc1ccccc1,20.6µM,u,n,n,u
O=C(Nc1ccccc1)C1=C(O)CC(c2ccc(Cl)cc2)N2CCN=C12 (centres undefined),18µM,u,n,n,n
CCC(=O)N(c1ccc(C(=O)O)cc1)c1nc(-c2ccc(OC)cc2)c(C)s1,n,u,n,n,n
COc1cccc(NC(=O)Nc2nc(SC)ns2)c1,u,9.2µM,u,-97.9,u
CC(Oc1ccc(S(=O)(=O)N2CCCC2)cc1[N+](=O)[O-])C(=O)NC1(C#N)CCCCC1 (centres undefined),u,n,n[9.24 µM],n,n
O=C1NC[C@H](Cc2ccc(O)cc2)N(C[C@@H]2CCCN2C[C@H](Cc2ccccc2)N2C[C@H](Cc3ccccc3)N(CC3CCCCCC3)C(=O)C2=O)C1=O,u,u,u,n,u
COc1ccc(-n2c(SCC(=O)Nc3ccccc3)nc3c(c2=O)SCC3)cc1,n,n,n,n,n
CC(/C=C1\SC(=S)N(NC(=O)c2ccncc2)C1=O)=C\c1ccccc1,n,n,n,-79.0,n
CC(=NNC1=NCCN1)c1cnn(C2=NCCN2)c1C,n,n,n,n,n
Oc1ccccc1-c1n[nH]c(-c2ccccc2O)n1,5.2µM,3.7µM,u,n,u
O=C(CCCn1c(=S)[nH]c2cc3c(cc2c1=O)OCO3)N1CCN(c2ccccc2F)CC1,18µM,u,n,n,n
COc1cc(OC)c(OC)cc1/C=C/c1ccnc2ccccc12,16µM,13µM,u,n,u
Cc1ccc(N2CCN(C(=O)N3CCCC3)CC2)cc1C,n,20.6µM,n,n,n
Cc1ccc(S(=O)(=O)N2C[C@H]3C(=O)C[C@@H](c4ccccc4)N(S(=O)(=O)c4ccc(C)cc4)[C@H]3C[C@H]2c2ccccc2Cl)cc1,n,n,n,n,n
SMILES,DT40 TDP1 no CPT,DT40 TDP1 CPT,HT1080NT lethal,IL1B secr inh,HT1080 IDH1KD tx
O=[N+]([O-])C(=C1Nc2ccccc2N1)C(Cl)=C(Cl)Cl,u,u,n,n,n
CCN1CCN(c2ccc(S(=O)(=O)N3CCCCC3)cc2NC(=O)c2cccc(Cl)c2)CC1,u,n,u,u,n
CC(C)N(Cc1nc(-c2ccccc2)no1)S(=O)(=O)c1ccccc1,u,u,n,n,n
Cc1cccc(Cn2c(-c3cccc(Br)c3)nc3ccccc32)c1,16.4µM,18.4µM,x,x,x
CCc1ccc(NC(=O)Cn2cc(S(=O)(=O)N3CCCC3)c(S(=O)(=O)N3CCCC3)c2)cc1,n,n,x,x,x
C=CS(=O)(=O)c1c2cc(OC)ccc2nc2ccc(OC)cc12,2.6µM,2.3µM,u,-98,u
COc1ccc(-c2nc(CN3CCC(C(=O)NCCc4ccccc4)CC3)c(C)o2)cc1OC,u,n,x,x,x
Cc1cccc(-c2nnc(SCc3ccc(C#N)cc3)n2Cc2ccco2)c1,23µM,u,n,n,u
